Bioassay records (PubChem)
Compounds with a hit are over-represented: about 10% of the library has one in this group of screens.
SW480 rereplic: A quantitative high throughput screen for small molecules that induce DNA re-replication in SW480 colon adenocarcinoma cells; SW480 DNA re-replication, Hoechst DNA content imaging, 48 h; Potency, µM (series often up to 46.1 µM), inactives show at the highest dose re-replication activation, actives largely listed as activators; 340,000 tested, 1.8% active; note: % of control where 0% means no effect; nearly all actives have a fitted effect of over 55% in size
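Hoechst fluorescence of nuclei (405 nm excitation, 500-530 nm emission) measured by plate-scanning imager after 48 hr compound exposure at 37 C; re-replication scored as increased number of nuclei with elevated intensity.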
KB-3-1 tox: qHTS assay for MDR1-selective chemotherapeutics: Primary screen using the parental adenocarcinoma cell KB-3-1. KB-3-1 viability, CellTiter-Glo ATP luminescence, 72 h. Potency, µM (highest dose often 46.1 µM), most hits filed as cytotoxic. 400,000 tested, 1.4% active. AID 1347075, 2019; note: % is set by controls: 0 for no effect and ±100 for the full control effect; nearly all actives have a fitted effect of over 60% in size
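Parental KB-3-1 viability, qHTS format: 72 h compound exposure, 37 °C; CellTiter-Glo; media-only wells and DMSO plates as controls; concentration-effect fits on corrected data.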
RORg inh: qHTS for inhibitors of ROR gamma transcriptional activity; Nuclear receptor ROR-gamma (Mus musculus), P51450; Drosophila S2 Gal4-RORgamma UAS-luciferase reporter, 20 h; Potency, µM (doses to about 53.6 µM), for the others: at the highest dose activity change, negative = inhibition, hits mostly inhibitors; 310,000 tested, 5.4% active; AID 2551, 2010; note: % is set by controls: 0 for no effect and ±100 for the full control effect; nearly all actives have a fitted effect of over 60% in size
Target sequence (P51450 whole entry, looked up, the tested form may be a part): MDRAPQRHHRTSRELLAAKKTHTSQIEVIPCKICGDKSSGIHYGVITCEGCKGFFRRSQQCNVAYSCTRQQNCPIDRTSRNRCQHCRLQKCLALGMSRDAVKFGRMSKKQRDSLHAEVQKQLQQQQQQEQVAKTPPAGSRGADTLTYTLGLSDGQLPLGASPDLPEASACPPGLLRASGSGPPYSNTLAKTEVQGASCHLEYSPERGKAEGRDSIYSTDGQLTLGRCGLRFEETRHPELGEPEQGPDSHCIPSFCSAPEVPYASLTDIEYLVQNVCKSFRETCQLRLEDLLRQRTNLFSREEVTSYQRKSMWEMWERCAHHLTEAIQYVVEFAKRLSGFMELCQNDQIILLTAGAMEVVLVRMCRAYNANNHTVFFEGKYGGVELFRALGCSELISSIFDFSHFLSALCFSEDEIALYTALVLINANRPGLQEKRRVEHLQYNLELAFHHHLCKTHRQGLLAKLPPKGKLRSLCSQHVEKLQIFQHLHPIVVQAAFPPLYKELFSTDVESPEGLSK
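ROR gamma transcriptional activity was tracked as Gal4-UAS luciferase output in stably transfected Drosophila Schneider cells, with compound added 1 hr before 700 uM copper sulfate induction and a 20 hr ambient-temperature incubation.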
MCF10A rereplic: A quantitative high throughput screen for small molecules that induce DNA re-replication in MCF 10a normal breast cells. 350,000 tested, 2.9% active. MCF 10A DNA re-replication, Hoechst nuclear intensity, 48 h. Potency, µM (doses to about 46.1 µM), inactives show at the top dose activity, positive = re-replication, hits mostly activators; note: % of control where 0% means no effect; nearly all actives have a fitted effect of over 50% in size
VP16 counter: VP16 counterscreen qHTS for inhibitors of ROR gamma transcriptional activity; Potency, µM (highest dose often 53.6 µM), for inactives: at the highest dose activity, negative = inhibition, most hits filed as inhibitors; 310,000 tested, 3.5% active; Drosophila S2 Gal4-VP16 UAS-luciferase, luminescence, 20 h;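 note: Gal4-VP16 expression switched on by copper sulfate through the metallothionein promoter; % is set by controls: 0 for no effect and ±100 for the full control effect; nearly all actives have a fitted effect of over 50% in size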
KB-V1 cytotox: qHTS assay for MDR1-selective chemotherapeutics: Primary screen using the drug-selected MDR subline cells KB-V1; KB-V1 MDR cells viability, CellTiter-Glo, 72 h; Potency, µM (doses to about 46.1 µM), actives largely listed as cytotoxic; 400,000 tested, 3.4% active; note: % is set by controls: 0 for no effect and ±100 for the full control effect; nearly all actives have a fitted effect of over 60% in size
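Compound-treated KB-V1 multidrug-resistant cells, 72 h, 37 degrees C; viability by CellTiter-Glo. Fitted qHTS curves give the values.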
Active calls of the source: *; i = inactive; ? = inconclusive; · = not tested or not shown; [ ] = dose if it differs, or a comment. Calls come from the whole dose curve; as a rule, active = well fitted curve in the direction sought with a large enough effect; inconclusive = small, poorly fitted or top-dose-only effect, or another doubt; inactive = no such curve, though single readings can be large; an effect the other way counts as inactive or inconclusive. Potency is the fitted concentration of half-maximal effect.

SMILES	SW480 rereplic	KB-3-1 tox	RORg inh	MCF10A rereplic	VP16 counter	KB-V1 cytotox
CCOc1ccc(C2C(=O)N(C3CCCCC3)CC(=O)N2CC2CCCO2)cc1OC (stereo not given)	1%	i	6%	-2%	1%	18µM*
O=c1c2ccccc2nc(-c2ccccc2)n1Cc1ccc(Cl)cc1	10%	i	?	18µM*	12%	i
CSC1=NC=C(C#N)C2=NC(c3ccc(Cl)cc3)NN12 (stereo not given)	·	i	·	·	·	i
CCCCNC(=S)NNC(=O)c1csc(C)c1CC	0%	i	2.8µM*	10%	-27%	i
O=C(/C=C/c1ccco1)NC(=S)Nc1cccc(-c2nc3ccccc3s2)c1	?	8.2µM*	·	5.8µM*	·	6.5µM*
COc1ccc(-n2c(SCC(=O)Nc3ccc4c(c3)OCO4)nc3c([nH]c4ccccc43)c2=O)cc1	·	i	·	·	·	i
O=C(NC(=S)NCCc1ccccn1)c1ccccc1	-5%	i	13µM*	-2%	-66%	i
COc1cc(CNC2CCCCCCC2)cc(Cl)c1OC	?	?	-5%	15%	-8%	?
COc1ccc(/C=N/Nc2ncnc3c2[nH]c2ccccc23)c(OC)c1OC	-107%	i	4%	?	0%	i
COc1cccc(NC(=S)NNC(=O)c2ccccc2OC(F)F)c1	18%	i	?	?	-8%	i
CCn1cc(C(=O)N(C)c2cc(C)ccc2C)c2cc(OC)c(OC)cc2c1=O	·	i	·	·	·	i
C=Cc1ncc(OC)c2c1[nH]c1ccccc12	?	5.8µM*	·	?	·	i
CCc1ccc2c(c1)C(=O)CCC2	-10%	i	·	-4%	·	i
Cc1cccc(-n2nc3c(c2NC(=O)CCCl)CSC3)c1	-3%	i	6%	-12%	6%	i
CCc1ccc(-n2nc(C)c3c(C)cc(=O)n(CC(=O)Nc4ccccc4C(=O)OC)c32)cc1	·	i	·	·	·	i
CCOC(=O)c1ccc(NC(=O)c2ccc3c(c2)C(=O)N(Cc2cccnc2)C3=O)cc1	-5%	i	-52%	-38%	11µM*	i
CCn1c(COc2cccc(C)c2)nnc1SCC(=O)N1CCCC1	-4%	i	?	-4%	-8%	?
O=C(CCS(=O)(=O)c1ccc(Cl)cc1)Nc1cccc(S(=O)(=O)N2CCCCCC2)c1	-8%	i	·	13%	·	21µM*
Nc1nc(-c2ccccn2)nc(N)c1Cc1ccccc1F	8%	i	6.3µM*	?	1%	?
CCC1CCCCN1S(=O)(=O)c1ccc(NC(=O)c2nc(SC)ncc2Cl)cc1 (stereo not given)	·	i	·	·	·	i
Oc1ccccc1OCc1nc2ccccc2s1	-8%	i	?	0%	23%	i
Cc1[nH]c2ccccc2c1/C=N\NC(=O)c1ccccc1Cl	·	i	·	·	·	i
Nn1c(Cc2ccccc2)n[nH]c1=S	-2%	i	3%	-3%	-13%	i
COc1ccc(N/C=C/c2nc(SC)nnc2C)cc1	15µM*	i	-16%	?	-9%	i
CCOC(=O)c1c(NC(C)=O)sc2c(OCC(O)CNC(C)(C)C)c(Br)ccc12 (stereo not given)	?	i	1%	?	-2%	?
SMILES	SW480 rereplic	KB-3-1 tox	RORg inh	MCF10A rereplic	VP16 counter	KB-V1 cytotox
NS(=O)(=O)c1ccc(CCNC(=O)NC2(C(F)(F)F)Oc3ccccc3O2)cc1	-5%	?	11µM*	?	?	?
COc1ccc(/C=C/C(=O)c2ccc3c4c(cccc24)CC3)cc1	?	?	?	18µM*	?	?
CCOc1ccccc1-c1nnc2n1N=C(c1ccc(OC)c(OC)c1)CS2	·	·	-14%	·	0%	·
COc1ccccc1C(=O)COC(=O)c1ccc(N(C)C)cc1	1%	i	?	15%	16%	?
CC1(C(=O)NS(=O)(=O)c2ccccc2)CCN1C(=O)CC1CCCCC1 (stereo not given)	·	i	·	·	·	i
Cc1cc(C(=O)Nc2ccccc2N2CCOCC2)ccc1[N+](=O)[O-]	-8%	i	-21%	3%	-7%	?
COc1ccc(NC(=O)COC(=O)CNS(=O)(=O)c2ccc(C)cc2)c(OC)c1	-1%	i	-10%	-3%	-5%	i
Cc1ccc(OCCCC(=O)NCc2ccco2)cc1	-3%	i	15%	0%	3%	i
O=C(NC1CCCCC1)N1CCCC(c2nc(-c3ccc(S(=O)(=O)N4CCCC4)cc3)no2)C1 (stereo not given)	-1%	?	8%	6%	0%	3.7µM*
O=C(N/N=C/c1ccc(F)cc1)c1sccc1OCc1ccc(F)cc1	9.2µM*	?	-4%	7.3µM*	22%	7.3µM*
Cc1ccc(C)c(C(=O)OCC(=O)Nc2cccc(S(=O)(=O)N3CCCCC3)c2)c1	?	15µM*	·	8%	·	?
C#CC[N+](CC)(CC)CC#Cc1ccccc1	-6%	i	6%	2%	11%	i
C[C@@H](NC(=O)c1[nH]cnc1C(=O)Nc1cccc(Cl)c1)c1ccccc1	-7%[9.22 µM]	i	·	12µM*	·	i
COc1ccc(-c2ccc(C(=O)C3CC3)cc2)cc1	-1%	i	24%	6%	0%	?
Cc1cccc(C)c1C(O)c1ncc(-c2ccccc2Cl)[nH]1 (stereo not given)	·	i	·	·	·	i
Cc1cc([N+](=O)[O-])cc(/C=N\NC(=O)C2COc3ccccc3O2)c1O (stereo not given)	?	?	2.2µM*	15%	4.5µM*	i
CCOc1cc(C2C(C(=O)Nc3ccccc3)=C(C)Nc3ncnn32)cc(Br)c1O (stereo not given)	·	i	·	·	·	?
COC(=O)c1scc(-c2ccc(C)cc2)c1S(=O)(=O)N1CCN(c2ccc(C)cc2C)CC1	·	i	·	·	·	i
O=C1NC[C@H](CCCCN2C[C@H](Cc3ccccc3)N(CCc3ccc(O)cc3)C(=O)C2=O)N(CC2CCCCC2)C1=O	·	i	·	·	·	i
